We go through 93 molecules from PubChem BioAssay AID588852 (The Scripps Research Institute Molecular Screening Center, 2011).

Screen size: about 360,000 compounds; about 4,600 (1.3%) were called active.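 Rule for the calls: active = percent inhibition above its own plate's cutoff, namely the mean of that plate's compound wells plus 3 SD; inactive = the rest.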 Many of the other results were omitted from the sample, so actives are more common in it than they were.

The term inhibition denotes the change of the read-out against control, counted positive when it falls.

The target of this experiment is Muscarinic acetylcholine receptor M1 (Homo sapiens) (UniProt P11229). The experiment is described as follows: human M1 muscarinic receptor antagonists, primary screen, CHO-K1 cells, Fluo-8 calcium fluorescence, 1536-well (AID 588852).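 Note: peak over basal fluorescence ratio during 140 s after agonist addition; 0% = ACh EC80 plus DMSO and 100% = DMSO alone without agonist.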 Conditions: CHO-K1 hM1, Fluo-8 calcium fluorescence, ACh EC80 antagonist; at 3 µM; stronger effect = higher value.
Sequence of Muscarinic acetylcholine receptor M1 (Homo sapiens) (P11229 whole entry, looked up): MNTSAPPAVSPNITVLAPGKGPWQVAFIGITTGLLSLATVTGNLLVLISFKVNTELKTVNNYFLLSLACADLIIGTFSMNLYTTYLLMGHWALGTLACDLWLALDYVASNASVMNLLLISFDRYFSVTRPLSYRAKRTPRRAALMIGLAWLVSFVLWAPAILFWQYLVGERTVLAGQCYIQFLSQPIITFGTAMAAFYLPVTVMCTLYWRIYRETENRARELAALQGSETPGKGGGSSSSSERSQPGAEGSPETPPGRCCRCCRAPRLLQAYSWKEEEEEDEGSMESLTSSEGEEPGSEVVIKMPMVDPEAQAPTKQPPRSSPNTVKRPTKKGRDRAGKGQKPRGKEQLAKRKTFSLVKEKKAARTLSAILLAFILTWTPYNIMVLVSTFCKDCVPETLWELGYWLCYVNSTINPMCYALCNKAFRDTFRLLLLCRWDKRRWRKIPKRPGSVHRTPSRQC
Take `Oc1cccc2cc(-c3ccncc3)cnc12`: the inhibition was -21.3% (inactive).

Consider `Cc1cc(C)cc(OCC(=O)Nc2ccc(N3CCOCC3)cc2N2CCOCC2)c1`, for which the inhibition is 0.26% (inactive).

Regarding `C/C(=N\NC(=O)NC1CCCCC1)c1ccc(OC(F)F)cc1OC(F)F`, the inhibition is 3.51% (inactive).

On to `O=C(c1ccc(N2CCCC2=O)cc1)N1CCN(c2ccc(C(F)(F)F)cc2[N+](=O)[O-])CC1`, for which the inhibition is 53.8% (active).

In the case of `COc1cccc(CNn2cn[nH]c2=S)c1OCc1ccccc1`, the inhibition was -12.7% (inactive).

In the case of `CCC(=O)c1ccc(N2CCN(C(=O)c3cc([N+](=O)[O-])ccc3F)CC2)c(F)c1`, the inhibition is 11.9% (inactive).

For the molecule `Cc1csc2nc(COC(=O)c3cccc(N(C)C)c3)cc(=O)n12`, the inhibition is 6.38% (inactive).

For `CCOc1ccc2[nH]c(=O)c(CN(CCCO)S(=O)(=O)c3ccc(F)cc3)cc2c1`, the inhibition was -1.99% (inactive).

As for `CCOc1ccc(CCNC(=O)COC(=O)C2CCN(S(=O)(=O)c3ccccc3)CC2)cc1OCC`, the inhibition was -4.87% (inactive).

Take `Cc1onc(C(=O)NN)c1C(=O)N1CCN(C(c2ccccc2)c2ccccc2)CC1`: the inhibition is 4.44% (inactive).

Consider `O=C(NC(c1ccc(-c2ccccc2)cc1)c1cnccn1)C1CCN(CCOc2ccc(Cl)cc2Cl)CC1` (stereo not drawn), for which the inhibition is -16.7% (inactive).

Regarding `CCC(=C/c1sc2ccc3ccccc3c2[n+]1C)/C=C1\Sc2ccc3ccccc3c2N1C`, the inhibition was -7.73% (inactive).

As to `C/C(=N\NC(=S)NCc1ccccc1)C1CCCCC1`, the inhibition was -9.74% (inactive).

Turning to `NC(Cc1ccc(F)cc1)c1csc(Nc2nncc3ccccc23)n1` (stereo not drawn), the inhibition is -3.42% (inactive).

`O=C(COC(=O)c1cc(S(=O)(=O)N2CCOCC2)ccc1F)NC1CC1`: the inhibition is -2.77% (inactive).

As for `Fc1ccc2[nH]c3c(N4CCSCC4)ncnc3c2c1`, the inhibition is 41.1% (active).

Regarding `c1ccc(Cc2c(-c3ccco3)nc3c4ccccc4ccn23)cc1`, the inhibition was -25.9% (inactive).

Take `Cc1ccc(C(C)C)cc1OCCN1CCCC1`: the inhibition was 53% (active).

For `CCc1nc2c(OCc3ccc(F)c(F)c3)cccn2c1N(C)C(=O)c1ccco1`, the inhibition is -7.6% (inactive).

As to `CCN(Cc1ccncc1)C(=O)c1cccc(S(=O)(=O)N2CCOCC2)c1`, the inhibition was -4% (inactive).

Take `Cc1cc(NC(=O)c2cc3ccccc3o2)no1`: the inhibition is 0.12% (inactive).

As for `O=C(N=C1SC2CS(=O)(=O)CC2N1c1ccccc1)c1ccccc1` (stereo not drawn), the inhibition is -9.89% (inactive).

For the molecule `C=C(C)c1cccc(C(C)(C)NC(=O)NC2CCCC2)c1`, the inhibition was -0.33% (inactive).

In the case of `O=C(NCC1CCCO1)c1cc2c([nH]c3ccccc32)c(-c2ccc(F)cc2)n1` (stereo not drawn), the inhibition was 42.6% (active).

Take `COc1cc(S(=O)(=O)N(Cc2cccs2)C2CC2)ccc1-n1cnnn1`: the inhibition is -5.47% (inactive).

For the molecule `Cn1c(CCN2CCN(c3ccccn3)CC2)nc2cc(NS(=O)(=O)c3ccc(F)cc3)ccc21`, the inhibition is 69.9% (active).

As for `NC(=O)c1ccc(NC(=O)COC(=O)C(Cc2ccccc2)NC(=O)c2ccccc2)cc1` (stereo not drawn), the inhibition is 0.83% (inactive).

Turning to `OC(C#CCN1CCOCC1)(c1ccccc1)C1CCCCC1` (stereo not drawn), the inhibition was 50.9% (active).

For `COc1ccc(CN2C3CCCC2CC(NC(=O)c2cccc(F)c2)C3)cc1` (stereo not drawn), the inhibition is 32.6% (active).

Regarding `CCCc1nc2c3ccccc3ccn2c1Cc1ccccc1C(F)(F)F`, the inhibition is 0.78% (inactive).

On to `O=S(=O)(c1cccs1)N1CCN(CCOc2ccccc2)CC1`, for which the inhibition was -13.2% (inactive).

On to `Cc1ccc(CN2CC(C(=O)NNC(=O)Cn3ccc(C(F)(F)F)n3)CC2=O)cc1` (stereo not drawn), for which the inhibition is -4.1% (inactive).

As for `CN1CCN(CCCNC(=O)c2ccc(/C=C3\Oc4ccccc4N(Cc4ccc(Cl)cc4)C3=O)cc2)CC1`, the inhibition is 53.5% (active).

Consider `C=C(C)C1CC=C(C)/C(=N/NC(=O)CCCNc2cccc(C)c2)C1` (stereo not drawn), for which the inhibition is 10% (inactive).

`c1ccc(-c2ccccc2OCCN2CCCCC2)cc1`: the inhibition is 33.7% (active).

As for `O=C(CN1CCCCCC1)Nc1ccc(S(=O)(=O)N2CCCCC2)cc1`, the inhibition is 33.1% (active).

Consider `O=C(NCCN1CCOCC1)c1ccccc1N1C(=O)[C@@H]2Cc3c([nH]c4ccccc34)C(c3cccc(Cl)c3)N2C1=O` (stereo partly drawn), for which the inhibition was 9.91% (inactive).

Take `Cc1c2cnn(CC(=O)NCc3ccccn3)c(=O)c2c(C)n1Cc1ccc(Cl)cc1`: the inhibition is -7.49% (inactive).

Take `CCOC(=O)N(Cc1ccccc1)C1CC1`: the inhibition is -16% (inactive).

On to `CC(=O)N1CCCc2cc(S(=O)(=O)CCC(=O)N3CCN(c4ccccc4)CC3)ccc21`, for which the inhibition is -7.27% (inactive).

For the molecule `Cc1ccc(-n2ncc3c2CCCC3NC(=O)c2cnccn2)cc1C` (stereo not drawn), the inhibition was -17.9% (inactive).

As for `COc1ccc(NC(=O)c2cc(-c3cc(OC)c(OC)c(OC)c3)nc3ccccc23)c(OC)c1`, the inhibition is -10.6% (inactive).

Take `O=C(NCc1ccco1)/C(=C\c1cccc([N+](=O)[O-])c1)NC(=O)c1ccco1`: the inhibition was -2.79% (inactive).

As for `CCc1nc2c(=O)[nH]cnc2o1`, the inhibition was -5.65% (inactive).

With `OC[C@@H]1CN(Cc2ccc(-c3ccccc3)cc2)C[C@H](n2cnc3c(NC4CCCC4)ncnc32)O1`, the inhibition is 32% (active).

Turning to `COc1ccc(C(=O)OCC(=O)c2ccc(C)c(S(=O)(=O)N3CCOCC3)c2)cc1OC`, the inhibition was 42% (active).

For the molecule `Cc1cccc(CSc2nnc(C)c(=O)n2N)c1`, the inhibition was -6.73% (inactive).

`COc1ccc(C2CC(c3cccs3)=NN2C(=O)CSc2nncs2)cc1OC` (stereo not drawn): the inhibition was -3.74% (inactive).

Regarding `CCCCC[C@H]1CN(C2CCCCC2)C(=O)[C@@H]1CC(=O)NCc1ccc(OC)cc1`, the inhibition was -1.3% (inactive).

As for `CC(=O)Nc1ccc(NC(=O)CSc2nnnn2C2CCCCC2)cc1`, the inhibition is -17.6% (inactive).

For `Nc1cc(C(F)(F)F)ccc1N1CCOCC1`, the inhibition is 3.72% (inactive).

For `COc1ccc(-n2c(=O)[nH]c3cc(C(=O)NCCc4ccc(OC)c(OC)c4)ccc3c2=O)c(OC)c1`, the inhibition is -8.11% (inactive).

With `COc1ccc(NC(=O)C(CC(C)C)NC(=O)C2CCC(C)CC2)cc1` (stereo not drawn), the inhibition is 0.68% (inactive).

In the case of `CCN(CC)CCCC(C)n1c2nc(=O)[nH]c(=O)c-2nc2cc(Cl)ccc21` (stereo not drawn), the inhibition was 49.8% (active).

Regarding `Cc1ccc(Sc2ccc(NC(=O)c3ccc(F)cc3)cc2C#N)cc1`, the inhibition is 9.62% (inactive).

Consider `COc1ccc(OCCNS(=O)(=O)Cc2ccccc2)cc1`, for which the inhibition was -0.06% (inactive).

On to `O=C(COc1cccnc1[N+](=O)[O-])Nc1ccc(Cl)cc1F`, for which the inhibition was 3.68% (inactive).

With `Cc1ccc(C)c(S(=O)(=O)N2CCN(c3ncnc4sccc34)CC2)c1`, the inhibition is 34.7% (active).

As to `CCNC(=S)N(CCN(CC)CC)Cc1cc2cc3c(cc2[nH]c1=O)OCO3`, the inhibition was -13.5% (inactive).

In the case of `FC(F)(F)c1ccccc1Cc1c(-c2ccccc2)nc2c3ccccc3ccn12`, the inhibition was -26% (inactive).

In the case of `Nc1nnc(SCC(=O)Nc2ccc3nc(SCC(=O)Nc4ccccc4)sc3c2)s1`, the inhibition was 30.3% (active).

For `CCCCCCC(O)(CCN1CCCCC1)c1ccccc1` (stereo not drawn), the inhibition was 98.8% (active).

On to `COc1ccccc1CNC(=O)Cn1c(=O)oc2cc(Cl)ccc21`, for which the inhibition is -12.3% (inactive).

Regarding `CN(C)CCNC(=O)c1ccc(-c2cn3c(-c4ccc(Oc5ccccc5)cc4)cnc3cn2)cc1`, the inhibition was -3.33% (inactive).

For the molecule `O=C(Nc1cccc(Cl)c1)c1cncn1-c1ccc(F)cc1`, the inhibition is -4.54% (inactive).

Consider `CC(=O)Nc1cccc(Nc2ccc(C#N)cc2)c1`, for which the inhibition is -8.06% (inactive).

Consider `CCC(=O)Nc1ccc2c(c1)nc(CCN1CCN(c3ccccn3)CC1)n2C`, for which the inhibition was 41.9% (active).

Take `COc1ccc(S(=O)(=O)Nc2cccnc2)c(Cl)c1Cl`: the inhibition was 9.26% (inactive).

On to `COCc1cc(=O)[nH]c(-c2ccc(C(F)(F)F)cc2)n1`, for which the inhibition was -16.9% (inactive).

For the molecule `Cc1ccc(C(=O)OCC(=O)N2CCCCCC2)cc1S(=O)(=O)N1CCOCC1`, the inhibition was -0.5% (inactive).

As for `CC(C)c1nc2oc3c(N4CCN(C)CC4)ncnc3c2c2c1CCC2`, the inhibition was -4.82% (inactive).

Consider `CCc1nc2c(OCc3cccc(OC)c3)cccn2c1N(C)C(=O)C(C)C`, for which the inhibition is 5.18% (inactive).

For the molecule `COC(=O)c1ccc(NC(=O)CSc2nnc(-c3ccncc3)n2C)cc1`, the inhibition is -9.95% (inactive).

For `CCOc1ccc(NC(=O)CN(C)C(=O)c2cccc(S(=O)(=O)N3CCCC3)c2)cc1OCC`, the inhibition is 7.19% (inactive).

As for `O=C1CCCC2=C1C(c1cccs1)n1nc(SCc3ccccc3)nc1N2` (stereo not drawn), the inhibition is -6.44% (inactive).

Take `Cc1onc(-c2ccccc2Cl)c1C(=O)OCc1nnc(-c2ccccc2)o1`: the inhibition is 1.39% (inactive).

`CN(C)c1cc[n+](Cc2ccccc2)cc1`: the inhibition was 21.7% (inactive).

On to `COc1ccccc1-c1cnn2c(N3CCOCC3)cc(C)nc12`, for which the inhibition is -0.68% (inactive).

Take `COc1ccccc1CNC(=O)c1ccc(Cl)c(S(=O)(=O)N2CCCC2)c1`: the inhibition is -5.01% (inactive).

With `COc1ccccc1CC1(C)C(=O)Nc2ccc(OC(F)(F)F)cc21` (stereo not drawn), the inhibition is -12.6% (inactive).

As for `COc1ccc(C2=Nc3ccccc3NC(=O)C2N(C(=O)c2cc3ccccc3[nH]2)c2ccccc2)cc1` (stereo not drawn), the inhibition is -26.4% (inactive).

For the molecule `CC(=O)Nc1ccc(OC(=O)COc2ccc(Br)cc2)cc1`, the inhibition was 1.05% (inactive).

In the case of `CSc1ncccc1C(=O)NCC(c1ccco1)N1CCCCC1` (stereo not drawn), the inhibition is 34.8% (active).

In the case of `Cc1c(C(=O)OC(C)C)sc(NC(=O)c2cccnc2)c1C#N`, the inhibition is -3.46% (inactive).

As to `Cc1cccc(-n2ncc3c(=O)[nH]c(SCC(=O)Nc4cc(C)on4)nc32)c1`, the inhibition is -7.77% (inactive).

For the molecule `CC(=O)Nc1ccc(-c2csc(NC(=O)Nc3ccccc3)n2)cc1`, the inhibition was 38.3% (active).

For `CN(C)/C=C(\C#N)C(=O)c1cccnc1Oc1ccc(F)cc1F`, the inhibition was -0.88% (inactive).

`Cc1sc2ccccc2c1CNC[C@H]1O[C@@H](n2ccc(=O)[nH]c2=O)[C@H](O)[C@@H]1O`: the inhibition is -6.07% (inactive).

Turning to `COc1ccccc1C(=O)NCCC(=O)NCC(c1ccco1)N1CCCCC1` (stereo not drawn), the inhibition was -5.11% (inactive).

`COc1ccc(OC)c(C(=O)NC2CCCc3c2cnn3-c2cc(C)cc(C)c2)c1` (stereo not drawn): the inhibition was -5.27% (inactive).

For `Cc1ccc(-c2ccc(=O)n(Cc3ccc(F)cc3Cl)n2)cc1`, the inhibition is -14.4% (inactive).

Take `CC(=O)Nc1ccc(NC(=O)[C@@H](NC(=O)c2cccc(C)c2)C(C)C)cc1`: the inhibition was -11.7% (inactive).

Consider `CN(C)CCOc1ccc(Cl)cc1C(C)(C)C`, for which the inhibition was 66.2% (active).
